Shown are actives, neighbours in structure and some others; about 10% of the full set was active somewhere.
BAZ2B block: qHTS Assay for Inhibitors of BAZ2B. Bromodomain adjacent to zinc finger domain protein 2B (Homo sapiens), Q9UIF8. AlphaScreen BAZ2B-H3K14Ac peptide displacement. Potency, µM (titrated, usually from 114 µM), for inactives: top-dose activity change, negative = inhibition, hits mostly inhibitors. 4.4% of 360,000 active; note: % is set by controls: 0 for no effect and ±100 for the full control effect; nearly all actives have a fitted effect of over 60% in size
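BAZ2B 50 nM plus b-H3(5-23)K14Ac 50 nM, PBS pH 7.4/0.01% Tween-20, 30 min RT; compound added (max 110 uM), 30 min RT; streptavidin donor/Ni-chelate acceptor beads 10 ug/mL final, 20 min dark; AlphaScreen read.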
GLS inhibitor: qHTS for Inhibitors of Glutaminase (GLS). Glutaminase kidney isoform, mitochondrial (Homo sapiens), O94925. GLS enzymatic activity, qHTS titration. Potency, µM (highest dose often 45.5 µM), inactives show at the highest dose activity change, negative = inhibition, usual class: inhibitors. 0.21% of 410,000 active. AID 624170, 2012; note: % is set by controls: 0 for no effect and ±100 for the full control effect
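hKGA in 45 mM KH2PO4 pH 8.2, 0.02% Tween-20 with pin-transferred compounds; 1 mM L-glutamine (stock) plus glutamate oxidase/HRP/Amplex Red coupling added. Fluorescence read initially and after 30 min at RT.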
HP1b binding inh: HTS for Inhibitors of HP1-beta Chromodomain Interactions with Methylated Histone Tails; AlphaScreen HP1-beta / biotin-H3K9me3 peptide binding; 0.56% of 390,000 active; Potency, µM (highest dose often 114 µM), without a hit: at the top dose activity change, negative = inhibition, usual class: inhibitors; Chromobox protein homolog 1 (Homo sapiens), P83916; note: nearly all actives have a fitted effect of over 70% in size
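HP1-beta protein (50 nM final) preincubated 30 min at room temperature with biotinylated H3(1-18)K9me3 peptide (50 nM) in PBS pH 7.4, 0.01% Tween-20, then compound added for 30 min. AlphaScreen streptavidin donor/nickel chelate acceptor beads (10 ug/mL final), 30 min dark, luminescence read.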
G9a inh: qHTS Assay for Inhibitors of Histone Lysine Methyltransferase G9a; G9a H3K9 monomethylation, AlphaScreen, 2 h; Histone-lysine N-methyltransferase EHMT2 (Homo sapiens), Q96KQ7; Potency, µM (highest dose often 102 µM), inactives show at the top dose activity, negative = inhibition, usual class: inhibitors; 8.8% of 350,000 active; note: % is set by controls: 0 for no effect and ±100 for the full control effect; nearly all actives have a fitted effect of over 75% in size
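G9a (20 nM) was preincubated 15 min with compound, then reacted 2 h at room temperature with 500 nM biotin-H3K9 peptide and 20 µM SAM. Monomethyl-H3K9 detected by AlphaScreen using anti-H3K9me1 antibody.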
L3MBTL1 block: qHTS Assay for the Inhibitors of L3MBTL1; AID 485360, 2010; Potency, µM (series often up to 57.1 µM), for inactives: at the top dose activity, negative = inhibition, most hits filed as inhibitors; Lethal(3)malignant brain tumor-like protein 1 (Homo sapiens), Q9Y468; 0.66% of 230,000 active; AlphaScreen L3MBTL1–H3K9me1 peptide binding; note: % is set by controls: 0 for no effect and ±100 for the full control effect; nearly all actives have a fitted effect of over 60% in size
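AlphaScreen proximity signal between nickel-chelate acceptor and streptavidin donor beads (final 10 ug/mL) reports binding of 50 nM L3MBTL1 to 75 nM biotin-H3 K9me1 peptide; complex incubated with compounds 30 min at room temperature; cefsulodin titration as control.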
JMJD2A Tudor: qHTS Assay for Inhibitors of JMJD2A-Tudor Domain; 4.4% of 390,000 active; Lysine-specific demethylase 4A (Homo sapiens), O75164; AID 504339, 2011; Potency, µM (titrated, usually from 114 µM), inactives show at the highest dose activity change, negative = inhibition, hits mostly inhibitors; AlphaScreen JMJD2A-Tudor / H3K4me3 peptide binding; note: % is set by controls: 0 for no effect and ±100 for the full control effect; nearly all actives have a fitted effect of over 50% in size
Target sequence (O75164 whole entry, looked up, the tested form may be a part): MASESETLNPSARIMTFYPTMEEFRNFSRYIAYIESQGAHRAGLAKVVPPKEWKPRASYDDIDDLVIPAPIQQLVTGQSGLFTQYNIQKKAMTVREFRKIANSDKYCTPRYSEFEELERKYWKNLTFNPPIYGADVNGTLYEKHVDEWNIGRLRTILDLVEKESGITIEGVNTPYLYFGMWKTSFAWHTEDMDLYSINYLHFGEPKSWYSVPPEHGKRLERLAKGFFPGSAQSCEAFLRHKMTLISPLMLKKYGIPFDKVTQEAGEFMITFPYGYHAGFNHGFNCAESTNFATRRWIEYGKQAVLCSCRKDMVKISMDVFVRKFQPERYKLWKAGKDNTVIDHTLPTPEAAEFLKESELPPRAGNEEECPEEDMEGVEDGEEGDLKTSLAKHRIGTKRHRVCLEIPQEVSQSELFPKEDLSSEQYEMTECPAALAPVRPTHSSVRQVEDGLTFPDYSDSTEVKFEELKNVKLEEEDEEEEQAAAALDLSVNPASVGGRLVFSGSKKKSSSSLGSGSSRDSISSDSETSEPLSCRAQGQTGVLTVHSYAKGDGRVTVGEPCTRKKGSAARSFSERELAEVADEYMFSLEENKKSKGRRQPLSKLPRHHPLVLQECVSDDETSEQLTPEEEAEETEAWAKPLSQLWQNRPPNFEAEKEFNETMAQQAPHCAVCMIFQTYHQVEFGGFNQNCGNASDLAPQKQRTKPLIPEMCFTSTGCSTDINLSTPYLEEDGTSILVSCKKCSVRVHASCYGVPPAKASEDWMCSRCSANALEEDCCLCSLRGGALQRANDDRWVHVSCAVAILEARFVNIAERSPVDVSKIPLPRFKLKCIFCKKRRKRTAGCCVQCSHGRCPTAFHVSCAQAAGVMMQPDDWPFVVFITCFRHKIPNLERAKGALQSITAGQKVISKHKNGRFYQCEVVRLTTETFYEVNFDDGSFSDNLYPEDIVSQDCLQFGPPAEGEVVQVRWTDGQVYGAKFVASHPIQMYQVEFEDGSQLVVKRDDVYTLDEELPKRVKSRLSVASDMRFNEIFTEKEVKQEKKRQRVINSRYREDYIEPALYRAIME
An asterisk follows results filed as active; u = inconclusive; x = no result shown; [ ] = another dose, or the depositor's remark. Calls come from the whole dose curve; as a rule, active = well fitted curve in the direction sought with a large enough effect; inconclusive = small, poorly fitted or top-dose-only effect, or another doubt; inactive = no such curve, though single readings can be large; an effect the other way counts as inactive or inconclusive. Potency is the fitted concentration of half-maximal effect.

SMILES | BAZ2B block | GLS inhibitor | HP1b binding inh | G9a inh | L3MBTL1 block | JMJD2A Tudor
COC(=O)c1ccc(NC(=O)CSc2ccc(-c3sc(-c4ccccc4)nc3C)nn2)cc1 | -13% | 7% | 33% | -28%[59 µM] | x | -17%
COc1ccc(NC2CCCN(C(=O)CCOc3ccccc3)C2)cc1 (stereo unspecified) | 25µM* | 2% | -19% | x | x | u
CC1CC(C)(C)N(C(=O)CN2CCN(C)CC2)c2ccccc21 (stereo unspecified) | 25µM* | 0% | u | x | -9% | 20µM*
CCN1C(=O)/C(=C/N2CCc3ccccc32)SC1=S | -3% | -10% | 21% | 1%[12.7 µM] | -2% | -4%
CCN(CC)CCCNC(=O)c1ccc2c(c1)sc1nc(-c3ccc(C)cc3)cn12 | 40µM* | 2% | -10% | 11µM* | x | u
Cc1ccc(S(=O)(=O)c2c(Nc3ccc(C)c(C)c3)sc(C(=O)c3ccc4c(c3)OCO4)c2N)cc1 | -10% | -13% | 16%[57 µM] | -1%[59 µM] | x | -35%
O=C(CSc1nc(=O)[nH]c2c1CCCC2)Nc1ccccc1C(F)(F)F | 14% | 2% | 85% | -2%[59 µM] | x | -7%
Cc1cc(N)ccc1NC(=O)CN1CCCC1 | 50µM* | 14% | u | 25µM* | x | 22µM*
Cc1ccc(S(=O)(=O)NN=C2C3CC4CC(C3)CC2C4)cc1[N+](=O)[O-] | -4% | 6% | 48% | 22µM* | 7% | -16%[57.1 µM]
O=C(NCCc1cscn1)C1CCC(=O)N(Cc2ccc(Cl)cc2)C1 (stereo unspecified) | -19% | 3% | 14% | 71µM* | x | -16%
CCOC(=O)c1ccc(N2C(=O)c3[nH]nc(-c4ccc(C)cc4)c3C2c2ccc(O)c(OCC)c2)cc1 (stereo unspecified) | x | 5% | 6% | -29%[59 µM] | x | -29%
CN(C)c1cc2c3ccccc3n(C)c2cc1N | x | 11µM* | 45µM* | x | x | 32µM*
COc1cc(OC)c(CN2CCCN(C)CC2)cc1Br | 79µM* | -8% | u | x | -4% | 1.4µM*
CCc1ccc(C(=O)c2cn(CC(=O)Nc3ccc4c(c3)OCCO4)c3ccc(C)cc3c2=O)cc1 | -11% | 17% | 22% | -5%[59 µM] | x | -15%
Cc1ccc(C(C)C)c(OCC(=O)Nc2cc(-c3nc4ccccc4[nH]3)ccc2C)c1 | -1% | -9% | 19% | 10%[59 µM] | x | -6%
Cc1ccc2cc(/C=C(\C#N)C(N)=O)c(N3CCCCC3)nc2c1 | -5% | 0% | 45% | 24%[59 µM] | -7% | -1%
Cc1ccc(-n2c(-c3nn(C)cc3Cl)n[nH]c2=S)cc1 | 2% | 2% | 27% | 3.2µM* | -6% | 8.9µM*
Cc1ccc(NC(=O)c2ccc(NCCCN3CCC(C)CC3)c([N+](=O)[O-])c2)cc1F | -12% | 0% | 2% | 71µM* | x | 79µM*
O=C(c1ccc(S(=O)(=O)N2CCCCCC2)cc1)N1CCN(c2ccccc2)CC1 | -10% | -5% | -11% | 6% | x | 79µM*
CCCc1cc(=O)oc2cc(OCC(=O)Nc3ccc(S(N)(=O)=O)cc3)ccc12 | 45µM* | -4% | -1%[57 µM] | x | x | -33%
CCOc1ccc(S(=O)(=O)N(C(=O)c2ccncc2)c2ccc3oc(C)c(C(=O)OC)c3c2)cc1 | -22% | 0% | 14% | u | x | -17%
S=C(c1ccc(-c2cccc(Cl)c2)o1)N1CCCCC1 | 32µM* | u | u | 11µM* | x | 28µM*
COc1ccc(-n2c(N)c(C(=O)NCc3ccco3)sc2=S)cc1 | -5% | 0% | 10% | u | -18% | -27%
CC1NC(=O)NC1CCCCC(=O)O (stereo unspecified) | x | 6% | -19% | 21%[59 µM] | 3% | 0%[11.4 µM]
Cc1ccc(CN2CCN(CC(=O)NCc3ccccc3Cl)C2=O)cc1 | 5% | 1% | 18% | 10%[59 µM] | x | -4%
SMILES | BAZ2B block | GLS inhibitor | HP1b binding inh | G9a inh | L3MBTL1 block | JMJD2A Tudor
C#CCOCCOCCOCCNc1nc(N2CCOCC2)nc(N2CCN(C(=O)[C@H]([C@@H](C)CC)n3cc([C@@H](N)CO)nn3)CC2)n1 | -27% | 0% | u | u | -6% | -26%
Oc1c(C(Nc2nc3ccccc3s2)c2ccco2)ccc2cccnc12 (stereo unspecified) | 50µM* | -2% | -4% | 25µM* | -27% | u
CC1(C)C(=O)N(CC(=O)Nc2cccc(F)c2)c2ccc(S(=O)(=O)N3CCCCC3)cc21 | -1% | -5% | 10%[57 µM] | 10%[59 µM] | x | -19%
CCc1ccc(NC(=O)CNC(=O)[C@@H]2Cc3ccccc3CN2)cc1 | -23% | -3% | 14% | 79µM* | x | -12%
CC(=O)Nc1c(C)nn(-c2ccccc2)c1N1CCC(C(=O)Nc2cccc(C(F)(F)F)c2)CC1 | 2% | 5% | 29%[57 µM] | 11%[59 µM] | x | -6%
Cc1ccc(Cl)cc1NC(=O)c1ccc(-c2nc(CSc3ccccc3)c(C)o2)cc1 | -11% | -4% | 37% | 2%[59 µM] | x | 5%
O=C(NCCCO)C(=O)NCC(c1ccc2c(c1)OCO2)N1CCOCC1 (stereo unspecified) | -2% | -10% | 7%[57 µM] | -2%[59 µM] | x | 3%
O=C(c1ccccc1)N1CCN(C(=O)c2ccc([N+](=O)[O-])cc2)CC1 | -4% | -3% | 29% | 0%[59 µM] | 3% | 3%
Cc1nn(CC(=O)NCc2ccco2)c(=O)c2cc3ccccc3n12 | -37% | 1% | 31% | 1%[59 µM] | x | 5%
CCOC(=O)CSc1nc(-c2ccc(F)cc2)cc(C(F)(F)F)c1C#N | 13% | -8% | 76% | 2%[59 µM] | x | 21%
N#CC1=C(N)NC(SCc2ccc(Cl)cc2)=C(C#N)C12CCCCC2 | -9% | 14% | -2% | -12% | -2% | u
COc1ccc(-c2cn3nc(N4CCC(C(=O)NCc5ccccc5F)CC4)sc3n2)cc1 | 3% | 2% | 15% | -5%[59 µM] | x | -10%
Cn1c(N)c(C#N)c2c(c1=S)CSC(C)(C)C2 | -10% | 24% | 5% | 25µM* | -3% | 79µM*
CCCCCSc1nc2c(cnn2-c2ccc(F)cc2)c(=O)[nH]1 | -12% | 7% | 15% | 22% | x | 22µM*
O=c1cc(-c2ccccc2)[nH]n1-c1ccc([N+](=O)[O-])cc1 | 45µM* | 14% | u | u | -2% | 35µM*
CC1=NN(c2ccc(C(=O)O)cc2)C(=O)/C1=C/c1ccc(-c2ccccc2F)o1 | u | x | x | 7.9µM* | x | x
CCOc1ccc2c(c1)C(C)=CC(C)(C)N2S(=O)(=O)c1ccc(F)cc1 | -2% | -2% | 52% | -11% | -6% | 10%
